# Bioassay records (PubChem)
# DT40 TDP1 CPT – qHTS for Inhibitors of human tyrosyl-DNA phosphodiesterase 1 (TDP1): qHTS in cells in presence of CPT | chicken DT40 Tdp1-/-;hTDP1 cells + 20 nM CPT, ATP luminescence, 48 h | Potency, µM (titrated, usually from 46.2 µM), for inactives: at the highest dose activity change, negative = growth inhibition, usual class: inhibitors | actives 12% (n = 420,000); note: potency is the fitted concentration of half-maximal effect; nearly all actives have a fitted effect of over 55% in size
#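 Cell growth measured by CellTiter-Glo luminescence after a minimum 48 h, 37 C compound exposure with 20 nM CPT in Tdp1-knockout DT40 cells stably expressing hTDP1, seeded 400/well; qHTS titration format.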
# DT40 TDP1 no CPT – qHTS for Inhibitors of human tyrosyl-DNA phosphodiesterase 1 (TDP1): qHTS in cells in absence of CPT | DT40 Tdp1-/- hTDP1 cells, no CPT, ATP luminescence, 48 h | actives 15% (n = 420,000) | Potency, µM (top dose mostly 46.2 µM), inactives show at the highest dose activity change, negative = growth inhibition, usual class: inhibitors; note: potency is the fitted concentration of half-maximal effect; nearly all actives have a fitted effect of over 55% in size
#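 Chicken DT40 Tdp1-/- cells stably complemented with human TDP1 were seeded at 400 cells/well with DMSO in place of 20 nM camptothecin. After compound pinning, cells grew at least 48 hr at 37 °C; viability read by CellTiter-Glo luminescence.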
# IL-1B inflam inh – qHTS for Inhibitors of Inflammasome Signaling: IL-1-beta AlphaLISA Primary Screen. THP-1 LPS/ATP IL-1B secretion, AlphaLISA, 16 h; hits give low values. activity change, % at 57.5 µM. actives 4.7% (n = 360,000). AID 743279, 2014; in the data active = activity change below about -50%; inconclusive = mostly about -30% to -49%
#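 THP-1 cells pretreated 1 hr with compounds (up to 57.5 uM final), then stimulated with LPS (250 ng/mL final) plus ATP (1.25 mM final); secreted IL-1B measured by AlphaLISA after 16 hr, decreased signal indicating inhibition.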
# HT1080 IDH1KD tx – qHTS for induction of synthetic lethality in tumor cells producing 2HG: qHTS for the HT-1080-IDH1KD cell line; HT-1080 IDH1 knockdown viability, ATP luminescence, 48 h; Potency, µM (highest dose often 46.1 µM), for inactives: at the highest dose activity, negative = toxicity, usual class: cytotoxic; actives 2% (n = 360,000); AID 686971, 2013;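 note: potency is the fitted concentration of half-maximal effect; 0% = DMSO wells and -100% = cell-free medium wells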
#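 Viability of IDH1-knockdown HT-1080 fibrosarcoma cells was assessed by CellTiter-Glo after 48 h at 37 °C with titrated compound; concentration-effect curves were classified by fit quality and response size.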
# ALOX12 inh – Primary qHTS assay for inhibitors of human arachidonate 12S-lipoxygenase (ALOX12): Round 2 | Polyunsaturated fatty acid lipoxygenase ALOX12 (Homo sapiens), P18054 | Potency, µM (series often up to 108 µM), inactives show top-dose activity change, negative = inhibition, hits mostly inhibitors | actives 1.1% (n = 580,000) | purified 12hLO, xylenol orange hydroperoxide absorbance; note: potency is the fitted concentration of half-maximal effect
# Target sequence (P18054 whole entry, looked up): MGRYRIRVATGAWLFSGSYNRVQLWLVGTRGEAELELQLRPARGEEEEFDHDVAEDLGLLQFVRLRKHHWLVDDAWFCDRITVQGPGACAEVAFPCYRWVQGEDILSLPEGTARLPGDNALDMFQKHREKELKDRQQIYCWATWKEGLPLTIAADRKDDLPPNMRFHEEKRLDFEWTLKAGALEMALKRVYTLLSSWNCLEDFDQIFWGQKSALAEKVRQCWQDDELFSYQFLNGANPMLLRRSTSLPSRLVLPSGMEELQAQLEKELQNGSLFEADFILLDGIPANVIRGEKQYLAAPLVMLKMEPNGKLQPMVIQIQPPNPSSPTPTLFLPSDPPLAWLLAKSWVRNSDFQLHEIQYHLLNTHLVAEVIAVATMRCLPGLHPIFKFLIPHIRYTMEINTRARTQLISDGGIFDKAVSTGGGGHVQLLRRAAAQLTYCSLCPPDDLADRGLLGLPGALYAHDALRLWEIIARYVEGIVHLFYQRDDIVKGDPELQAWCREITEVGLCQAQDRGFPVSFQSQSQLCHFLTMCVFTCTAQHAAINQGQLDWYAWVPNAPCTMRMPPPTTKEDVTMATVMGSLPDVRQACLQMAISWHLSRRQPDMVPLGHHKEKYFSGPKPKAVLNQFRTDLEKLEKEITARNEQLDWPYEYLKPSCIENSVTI
#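 Hydroperoxide product was detected by ferrous iron/xylenol orange as the 573 to 405 nm absorbance ratio. Arachidonic acid at 40 uM (final) was turned over for 30 min at room temperature by 150 nM human 12hLO, pH 7.0 Hepes buffer, after 15 min compound preincubation.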
# HT1080NT lethal – qHTS for induction of synthetic lethality in tumor cells producing 2HG: qHTS for the HT-1080-NT fibrosarcoma cell line. HT-1080-NT fibrosarcoma viability, CellTiter-Glo ATP luminescence, 48 h. Potency, µM (titrated, usually from 46.1 µM), without a hit: at the top dose activity, negative = less viability, most hits filed as cytotoxic. actives 1.6% (n = 360,000). AID 686970, 2013;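 note: NT is the 2HG producing partner of a matched IDH1 knockdown line; potency is the fitted concentration of half-maximal effect; 0% = DMSO-treated cells and -100% = media-only wells without cells; nearly all actives have a fitted effect of over 55% in size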
#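 Toxicity toward the 2HG-producing NT line was scored as %Activity, normalised to DMSO and no-cell wells, from CellTiter-Glo luminescence after 48 hours' treatment.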
# An asterisk follows results filed as active; ? = inconclusive; . = no result given; [ ] = dose if it differs, or a comment. This is one part of a sample in which hits are shown more often than they occur. Unless noted, calls come from the whole dose curve; as a rule, active = well fitted curve in the direction sought with a large enough effect; inconclusive = small, poorly fitted or top-dose-only effect, or another doubt; inactive = no such curve, though single readings can be large; an effect the other way counts as inactive or inconclusive. Unless noted, % is set by controls: 0 for no effect and ±100 for the full control effect.
SMILES,DT40 TDP1 CPT,DT40 TDP1 no CPT,IL-1B inflam inh,HT1080 IDH1KD tx,ALOX12 inh,HT1080NT lethal
C=C(C)COc1ccc2c(C)c(CCC(=O)NCC(O)c3ccccc3)c(=O)oc2c1 (stereo unspecified),.,.,.,.,-2%,.
COc1cc(OC)cc(C(=O)NCC(=O)NCCN2C(=O)S/C(=C\c3ccc4c(c3)OCO4)C2=O)c1,?,18µM*,-54*,-2%,?,0%
Cn1c(Oc2ccc(F)cc2)c(C=O)c2ccccc21,?,?,-92*,-21%,-2%,-22%
CCN1CCN(c2ccc(S(=O)(=O)N3CCCCC3)cc2NC(=O)c2ccc(C)c(C)c2)CC1,?,23µM*,-10,-21%,191%,-28%
COc1ccc(/C=N/OCC(=O)Nc2cc(C)on2)cc1OC,9%,-29%,-4,6%,-15%,6%
COc1ccc(-c2nc3c(c(SCC(=O)N4CCOCC4)n2)Cc2c(CO)cnc(C)c2O3)cc1,15µM*,10µM*,?,-11%,-12%,-10%
CC(=O)Nc1ccc(NC(=O)c2ccc3c(c2)NC(=O)c2ccccc2S3)cc1,-15%,5%,.,.,3%,.
Cc1ccc2nc(C(C)NC(=O)c3cnc(-c4ccccn4)[nH]c3=O)[nH]c2c1 (stereo unspecified),.,.,.,.,76%,.
CCn1cc(C(=O)NCc2ccccc2)c(=O)c2cc(F)c(N3CCN(C(=O)c4ccco4)CC3)cc21,10µM*,9.2µM*,-64*,?,?,21µM*
O=C(c1cc(C2CC2)[nH]n1)N1CCC2(CC1)NC(=O)N(c1cccc(F)c1)N2,.,.,.,.,11µM*,.
CC(C)N1CCN(Cc2ccc3c(c2)Cc2ccccc2-3)CC1CCO (stereo unspecified),?,23µM*,-11,?,9%,?
C=CCn1c2ccccc2c2nnc(SCCN3CCOCC3)nc21,-26%,?,-71*,-3%,?,0%
O=C(Nc1nnc(-c2ccco2)o1)c1ccc(Br)s1,?,?,12,-18%,-4%,-14%
COc1ccc(CNC(=O)N2CCN(c3ccccc3)CC2)cc1,4%,-6%,-14,8%,-2%,13%
Cn1ncc(C(=O)N2CCN(c3ccccc3F)CC2)c1C1CCN(C(=O)OC(C)(C)C)CC1,?,-54%,.,.,0%,.
Nc1nc2c(s1)C(c1cccc(F)c1F)CC(=O)N2 (stereo unspecified),.,.,.,.,16µM*,.
Oc1ccc(-c2csc(Nc3cccc(O)c3)n2)cc1,.,.,.,.,40µM*,.
O=C(NCC1(COc2ccc(C(F)(F)F)cn2)C[C@@H](O)[C@@H](O)C1)C1CC1 (stereo partly specified),.,.,.,.,102%[176 µM],.
Cc1cccc(-c2c3c(nc4sc5c(c24)CCC(C)C5)C(C)CCC3)c1 (stereo unspecified),.,.,.,.,-3%,.
CCOC(=O)C(=CNc1cc(C(F)(F)F)ccc1N1CCOCC1)C(=O)OCC,?,16µM*,-53*,-2%,-29%,-1%
O=C(CSCc1cccc(Cl)c1)N/N=C/c1ccc(OCC(=O)N2CCCCC2)cc1,16µM*,16µM*,-74*,-25%,10%,-27%
CCOC(=O)c1ccc(NC(=O)Cn2cc(C(=O)c3ccc(Cl)cc3)c(=O)c3ccc(C)nc32)cc1,4.6µM*,3.3µM*,.,.,-19%,.
COc1ccc(C(C(=O)NC(C)(C)C)N(C(=O)CCC(=O)Nc2cc(C)on2)c2cccc(F)c2)cc1 (stereo unspecified),0%,?,-9,-4%,11%,-12%
COc1cccc(N2CC(C(=O)NCCNC(=O)c3c[nH]c4ccccc34)CC2=O)c1 (stereo unspecified),.,.,.,.,-4%,.
Cc1coc2cc3oc(=O)c(CCC(=O)NC4CC4)c(C)c3cc12,16µM*,13µM*,-14,0%,11%,0%
SMILES,DT40 TDP1 CPT,DT40 TDP1 no CPT,IL-1B inflam inh,HT1080 IDH1KD tx,ALOX12 inh,HT1080NT lethal
Cc1ccc(C(=O)Nc2nc(COc3ccccc3)cs2)s1,?,?,-87*,?,-20%,?
CCCC1CCC(c2ccc(C(N)=O)cc2)CC1 (stereo unspecified),12%,-2%,46,-3%,4%,1%
CC1CCN(Cc2ccc(-c3nnn(CC(=O)Nc4ccccc4Cl)n3)cc2)CC1,16µM*,21µM*,10,-9%,-4%,-3%
COc1cccc(C2C(C(=O)Nc3ccc(Cl)cc3)=C(C)Nc3nc4ccccc4n32)c1OC (stereo unspecified),21µM*,?,.,.,0%,.
CCc1ccc(OCC(=O)N/N=C/c2ccc(OS(=O)(=O)c3ccc(C)cc3)c(OC)c2)cc1,-1%,7%,-5,0%,-7%,3%
CCOC(=O)Cn1c(=NC(=O)C2COc3ccccc3O2)sc2cc(S(N)(=O)=O)ccc21 (stereo unspecified),?,21µM*,-13,-1%,-23%,-3%
Cc1nonc1C(=O)N/N=C/c1ccc(O)cc1O,3.3µM*,3.7µM*,142,2.1µM*,2%,?
COc1cc(Cl)ccc1C(=O)NC1CCN(c2cc(-c3ccc(F)cc3)[nH]n2)C1 (stereo unspecified),.,.,.,.,-6%,.
N#Cc1ccccc1S(=O)(=O)N[C@H]1CO[C@H]2[C@@H]1OC[C@@H]2n1nnnc1Oc1ccccc1,.,.,.,.,3%,.
NC(=O)c1ccccc1NC(=O)/C=C/c1cccc(Cl)c1,-23%,-13%,?,0%,-5%,-1%
O=C(NCc1ccc(Cl)cc1)c1cnc(N2CCOCC2)c2ccccc12,?,?,.,.,-19%,.
